Experimental data reported in PubChem BioAssay (NCATS).
Results filed as inconclusive are left out. Values without a mark were called inactive. The source made the active and inactive calls. Calls follow the shape of the dose curve; as a rule, active = well fitted inhibition curve with a large enough effect; inconclusive = small, poorly fitted or top-dose-only effect; inactive = no such curve, though single readings can be large or run the other way.

Assay: Primary qHTS for inhibitors of nuclear receptor binding SET domain protein 2 (NSD2) in an RCH-ACV wild type WT cells (2C) (AID 1645877); also: nearly all actives have a fitted effect of over 70% in size
Conditions: RCH-ACV (leukaemia line) NSD2 WT (2C) viability, CellTiter-Glo, 72 h; series mostly up to 44.9 µM; activity change, negative = cell killing: at the top concentration
Text: Assay Provider: Jonathan D. Licht, MD
University of Florida College of Medicine, Gainesville, FL
Mutations in epigenetic regulators are common in relapsed pediatric acute lymphoblastic leukemia (ALL). Here, we uncovered the mechanism underlying the relapse of ALL driven by an activating mutation of the NSD2 histone methyltransferase (p.E1099K). […] Correction of this mutation restored glucocorticoid sensitivity. The transcriptional response to glucocorticoids was blocked in NSD2 mutant cells due to depressed glucocorticoid receptor (GR) levels and the failure of glucocorticoids to autoactivate GR expression. […] Pre-treatment of NSD2 p.E1099K cell lines and PDX samples with PRC2 inhibitors reversed glucocorticoid resistance in vitro and in vivo.
High-throughput drug screening of isogenic RCH-ACV cell lines was performed at the National Center for Advancing Translational Science (NCATS), National Institutes of Health as previously described (1). Briefly, isogenic RCH-ACV NSD2 p.E1099K mutant (9B) and WT cells (2C) were plated at 500 cells/well in a 1536-well plate with a 72-hour incubation with compounds prior to addition of CellTiter-Glo to assess cell viability. NCATS libraries screened include: NPC, MIPE 5.0, Kinase and NPACT. To determine compound activity in the qHTS assay, the concentration-response data for each sample was plotted and modeled by a four-parameter logistic fit yielding IC50 and efficacy (maximal response) values. The area under the curve (AUC) of the dose-response curve ensures both efficacy (magnitude of cell killing) and potency (concentration that elicits cell killing) are accounted for in the analysis of activity.
1. Tobie D Lee, Olivia W Lee, Kyle R Brimacombe, Lu Chen, Rajarshi Guha, Sabrina Lusvarghi, Bethilehem G Tebase, Carleen Klumpp-Thomas, Robert W Robey, Suresh V Ambudkar, Min Shen, Michael M Gottesman, Matthew D Hall. A High-Throughput Screen of a Library of Therapeutics Identifies Cytotoxic Substrates of P-glycoprotein. Mol Pharmacol. 2019, Nov;96(5):629-640.
% is scaled to controls: 0 for no effect and ±100 for the full control effect; potency is read from the fitted curve at half-maximal effect.

| SMILES | activity change, negative = cell killing | Potency | outcome |
| --- | --- | --- | --- |
| CN1CC[C@]23c4c5ccc(O)c4O[C@H]2[C@@H](O)CC[C@H]3[C@H]1C5 | -2.67% [at 91.9 µM] |  |  |
| CCCCCCCCCC(=O)O[C@H]1CC[C@H]2[C@@H]3CCC4=CC(=O)CC[C@@H]4[C@H]3CC[C@]12C | -4.98% |  |  |
| CCN(CCO)CCn1c(Cc2ccccc2)nc2c1c(=O)n(C)c(=O)n2C | -6.88% |  |  |
| O=C1OC(CCN2CCCCC2)OC1(c1ccccc1)c1ccccc1 (stereo not given) |  | 13.3 µM (active) |  |
| O=c1[nH]c2ccccc2n1C1CCNCC1 | -9.35% |  |  |
| CCN[C@@H](C)Cc1ccccc1 | -23.2% [at 91.9 µM] |  |  |
| CCCCCCC(=O)CCCCCC/C=C/C[C@@H](O)[C@H](O)[C@@](N)(CO)C(=O)O |  |  | inactive [at 17.3 µM] |
| CN1CCC(O)(c2ccc(F)cc2)C(C(=O)c2ccc(F)cc2)C1 (stereo not given) | -6.19% |  |  |
| O=c1[nH]oc2c1CCNC2 |  |  | inactive |
| CC(C)NC(C)C |  |  | inactive |
| O=C1c2ccccc2C(=O)c2ccccc21 | 8.26% [at 17.3 µM] |  |  |
| C[N+]1(CCF)[C@@H]2CC[C@H]1CC(OC(=O)C(O)(c1ccccc1)c1ccccc1)C2 (stereo not given in full) |  |  | inactive |
| C[C@H]1[C@@H]2Cc3ccc(O)cc3[C@@]1(C)CCN2C | -18.3% [at 231 µM] |  |  |
| C[C@]12CC[C@H]3[C@@H](CCC4=CC(=O)CC[C@@H]43)[C@@H]1CC[C@@H]2OC(=O)CCC1CCCCC1 |  | 18.8 µM (active) |  |
| CC(=O)OCC1=C(C(=O)O)N2C(=O)[C@@H](N)[C@H]2SC1 |  | inactive |  |
| O=C(Nc1ccc(Br)cc1)c1cc(Br)cc(Br)c1O | -2.71% |  |  |
| C[C@]12CC[C@@H]3c4ccc(OC(=O)N(CCCl)CCCl)cc4CC[C@H]3[C@@H]1CC[C@@H]2OP(=O)(O)O |  | inactive |  |
| CC(Cc1ccccc1)NCCn1cnc2c1c(=O)n(C)c(=O)n2C (stereo not given) | -28.4% [at 91.9 µM] |  |  |
| NC(=O)c1cc([N+](=O)[O-])cc([N+](=O)[O-])c1 | 5.15% |  |  |
| C=CCN1C[C@H](C)N([C@H](c2ccc(C(=O)N(CC)CC)cc2)c2cccc(OC)c2)C[C@H]1C |  | inactive |  |

| SMILES | activity change, negative = cell killing | Potency | outcome |
| --- | --- | --- | --- |
| CN(C)CCc1c[nH]c2cccc(OP(=O)(O)O)c12 | -20.7% [at 91.9 µM] |  |  |
| COc1c2c(cc3c1OCO3)CCN(C)C2 | -17.9% |  |  |
| Cc1ncsc1CCCl | -2.6% |  |  |
| CC(C)N(CCC(C(N)=O)(c1ccccc1)c1ccccn1)C(C)C (stereo not given) |  | inactive |  |
| COc1ccc2c(c1OC)C(=O)O[C@H]2[C@@H]1c2cc3c(cc2CCN1C)OCO3 | 8.38% |  |  |
| CCCN(CCC)C(=O)Cc1c(-c2ccc(Cl)cc2)nc2ccc(Cl)cn12 | -22.9% |  |  |
| CCC(C)C(C)(COC(N)=O)COC(N)=O (stereo not given) |  |  | inactive |
| CCC(CC)(CNC(=O)CCCO)c1cccc(OC)c1 | -14% |  |  |
| CC(C)c1c(CN(C)C(C)Cc2ccccc2)n(C)n(-c2ccccc2)c1=O (stereo not given) | 9.7% |  |  |
| CC(Cc1ccccc1)N(C)Cc1ccco1 (stereo not given) | 0.184% |  |  |
| CC(=O)NC1CCSC1=O (stereo not given) | -0.334% |  |  |
| COP(=S)(OC)Oc1cc(Cl)c(Cl)cc1Cl | -0.306% |  |  |
| COc1cccc(C(=O)CCN[C@@H](C)[C@H](O)c2ccccc2)c1 |  | 9.44 µM (active) |  |
| COc1cc(OC)c(OC)cc1C=O | -22.5% [at 91.9 µM] |  |  |
| NC(=O)CS(=O)C(c1ccccc1)c1ccccc1 (stereo not given) |  |  | inactive |
| CC[N+]1(CC)CCC(OC(=O)C(O)(c2ccccc2)c2ccccc2)C1 (stereo not given) | -1.83% |  |  |
| O=C1OC(c2ccc(O)c(S(=O)(=O)O)c2)(c2ccc(O)c(S(=O)(=O)O)c2)c2c(Br)c(Br)c(Br)c(Br)c21 | -7.98% |  |  |
| CCCOC(=O)c1cncn1C(C)c1ccccc1 (stereo not given) | 5.2% |  |  |
| C[C@H](N)C(=O)c1ccccc1 | -7.36% [at 155 µM] |  |  |
| Clc1ccc(C(c2ccc(Cl)cc2)C(Cl)(Cl)Cl)cc1 |  |  | inactive |
